These results are taken from PubChem BioAssay (EPA / NIEHS).

A short description of experiment [1]: APR_HepG2_P-H2AX_72hr: Apredica 72-hour HepG2 Assay for H2AX Phosphorylation (AID 2282916).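 Note: phospho-histone H2A.x immunostain intensity per cell marking DNA damage.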 The settings on record: imaging, actives raise or lower the signal. The method in brief:
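HepG2; cpd 0.39–200 uM ×10 conc, duplicates; 0.5% DMSO; 72 hr. Fix 3.7% formaldehyde 30 min RT, 0.5% Triton X-100 10 min. Anti-phospho-H2A.x 1:200 + Hoechst 2 ug/mL, 60 min RT; ArrayScan imaging.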

A short description of experiment [2]: APR_HepG2_MitoMembPot_72hr: Apredica 72-hour HepG2 Assay for Mitochondrial Membrane Potential (AID 2282917). The settings on record: imaging, actives raise or lower the signal. The method in brief:
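HepG2 cells dosed 72 hr with compound at 0.39–200 uM in duplicate, 0.5% v/v DMSO final. Mitochondria stained with 250 nM MitoTracker Red CMXRos for 30 min before formaldehyde fixation, imaged by high-content fluorescence; bidirectional fit versus DMSO.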

The nature of experiment [3]: APR_HepG2_MitoticArrest_72hr: Apredica 72-hour HepG2 Assay for Mitotic Arrest (AID 2282918). The settings on record: high-content imaging, actives raise or lower the signal. The method in brief: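 Using high-content imaging of fixed HepG2 cells, phospho-histone H3 signal was measured following a 72 hr incubation with ten-point compound dilutions up to 200 uM. DMSO served as the negative control and baseline for bidirectional curve fitting.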

Experiment [4] can be described thus: APR_HepG2_MicrotubuleCSK_72hr: Apredica 72-hour HepG2 Assay for Microtubule CSK Stabilty (AID 2282919). The note with it: HepG2 microtubule cytoskeleton, high-content imaging, actives raise or lower the signal. The method in brief:
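HepG2 cells were exposed 72 hr to compound at 0.39–200 uM in duplicate (0.5% DMSO final), then fixed and permeabilized. Alpha-tubulin immunofluorescence was imaged by high-content microscopy, with bidirectional fitting against DMSO and taxol as positive control.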

A short description of experiment [5]: APR_HepG2_P-H2AX_24hr: Apredica 24-hour HepG2 Assay for H2AX Phosphorylation (AID 2282920). The settings on record: high-content imaging, actives raise or lower the signal. The gist of the method: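 Human HepG2 liver cells, treated 24 hr with test chemicals (0.39–200 uM, final DMSO 0.5% v/v), are fixed and co-stained for phospho-H2A.x and c-Jun with Hoechst. Imaged intensity is fitted in both directions against DMSO controls.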

Experiment [6] in a line: APR_HepG2_StressKinase_72hr: Apredica 72-hour HepG2 Assay for Stress Kinase (AID 2282921). The note with it: HepG2 stress kinase (phospho-c-Jun) imaging, actives raise or lower the signal. The method in brief:
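Dose 0.39–200 uM (10 pts, duplicate), 0.5% DMSO; 72 h; fix 3.7% formaldehyde 30 min RT; Triton permeabilize; anti-phospho-c-Jun/Cy3 + Hoechst 60 min RT; image 20x; fit gain/loss vs DMSO.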

Experiment [7] can be described thus: APR_HepG2_StressKinase_24hr: Apredica 24-hour HepG2 Assay for Stress Kinase (AID 2282922). The note with it: HepG2 stress kinase (phospho-c-Jun) imaging, actives raise or lower the signal. The gist of the method:
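HepG2 cells exposed 24 h to 0.39–200 uM compound in duplicate (0.5% v/v DMSO final). Cells fixed in 3.7% formaldehyde, permeabilized and immunostained for phospho-c-Jun; read by high-content fluorescence imaging, fitted bidirectionally against DMSO.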

A short description of experiment [8]: APR_HepG2_MitoMass_72hr: Apredica 72-hour HepG2 Assay for Mitochondrial Mass (AID 2282924).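 Note: MitoTracker Red CMXRos stain intensity per cell imaged as mitochondrial mass.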 The settings on record: high-content imaging, actives raise or lower the signal. The method in brief:
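HepG2 cells dosed 72 hr at 0.39–200 uM (0.5% DMSO), in duplicate. MitoTracker Red CMXRos 250 nM loaded 30 min before formaldehyde fixation; high-content fluorescence imaging, bidirectional fit versus DMSO.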

Experiment [9] is described as follows: APR_HepG2_NuclearSize_72hr: Apredica 72-hour HepG2 Assay for Nuclear Size (AID 2282925). The settings on record: high-content imaging, actives raise or lower the signal. The method in brief:
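HepG2 cells dosed 72 h at 0.39–200 uM (10 concentrations, duplicate) in 0.5% v/v DMSO final. Fixed, Hoechst 33342-stained nuclei imaged; nuclear diameter measured by automated image analysis. Bidirectional fit versus DMSO.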

Experiment [10] can be described thus: APR_HepG2_p53Act_72hr: Apredica 72-hour HepG2 Assay for p53 Activation (AID 2282923).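 Note: average cellular p53 protein immunofluorescence intensity in HepG2 cells.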 The settings on record: high-content imaging, actives raise or lower the signal. The method in brief:
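10-pt conc. 0.39–200 uM, duplicate, 0.5% DMSO; 72 hr exposure; 3.7% formaldehyde fix, 0.5% Triton perm; sheep anti-p53/Cy5 + Hoechst; ArrayScan 20x, 6 images/well; gain/loss fit vs DMSO.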

Activity calls are given as the source filed them. Rule for the calls: active = hit-call score of the fitted dose curve at least 0.9, where 1 is the maximum; inactive = score below 0.9.

For orientation: AC50 means the concentration giving half of the maximal activity seen.

As for `O=C1O[C@H]([C@@H](O)CO)C(O)=C1O`, the AC50 in experiment [1] is 11.2 µM (active); in [3], 7.73 µM (active); in experiment [9] it was 11.1 µM (active). Also, the molecule was called inactive in experiment [2], in experiment [4], in experiment [5], in experiment [6], in experiment [7] and in experiment [8].
Regarding `CCCCCc1ccc(N)cc1`, the molecule was called inactive in experiment [1], in [2], in experiment [3], in [4], in experiment [5] and in experiment [6]. Further, the outcome in experiment [7], in [10], in experiment [8] and in experiment [9] was inactive.
As for `CCCCCCCCOC(=O)c1cc(O)c(O)c(O)c1`, the half-maximal activity concentration (AC50) in experiment [1] was 5.88 µM (active); in experiment [2], 23.8 µM (active); in experiment [3], 68.3 µM (active); in experiment [5], 45.6 µM (active); in experiment [7] it was 52.1 µM (active). The outcome in experiment [4], in experiment [6], in experiment [8] and in [9] was inactive.
In the case of `CCCCCCCCCCCCO`, the molecule was classed as inactive in experiment [1], in experiment [2], in experiment [3], in experiment [4], in experiment [5] and in experiment [6]. The molecule was classed as inactive in [7], in [10] and in [9]. In experiment [8], the AC50 was 119 µM (active).
As for `CC[C@H](NC(=O)c1cc(F)ccc1NS(=O)(=O)c1cccc2cccnc12)c1ccccc1`, the result in [1], in [2], in experiment [4], in experiment [5], in experiment [6] and in experiment [7] was inactive. The call in experiment [8] and in experiment [9] was inactive. In addition, the AC50 in experiment [3] is 92.5 µM (active).
`Clc1cc(Cl)c2c(c1)N=C1CCCCCN1C2`: the outcome in experiment [1], in [2], in experiment [3], in [4], in experiment [5] and in experiment [6] was inactive. The outcome in [7], in experiment [8] and in experiment [9] was inactive.
Turning to `c1ccc2ccccc2c1`, the molecule was classed as inactive in experiment [1], in experiment [2], in experiment [4], in [5], in [6] and in [7]. Moreover, the molecule was classed as inactive in experiment [9]. Moreover, the results for the AC50 in experiment [3] and in experiment [8] were 0.0415 µM (active) and 0.0598 µM (active), respectively.
Regarding `O=C(O)c1ccccc1C(=O)OCc1ccccc1`, the molecule was called inactive in experiment [1], in experiment [2], in experiment [3], in [4], in [5] and in experiment [6]. In addition, the outcome in experiment [7], in experiment [10], in [8] and in [9] was inactive.
In the case of `C[C@]12CC[C@@H]3c4ccc(O)cc4CC[C@H]3[C@@H]1CC[C@H]2O`, the call in experiment [1], in experiment [2], in experiment [3], in experiment [4], in experiment [6] and in experiment [7] was inactive. Also, the call in experiment [8] and in [9] was inactive. For the same molecule, the AC50 in experiment [5] was 62.4 µM (active).
For the molecule `CCCCCCCC[Si](OCC)(OCC)OCC`, the AC50 in experiment [1] is 19.8 µM (active); in experiment [3], 115 µM (active); in [6], 100 µM (active); in experiment [8] it was 41.2 µM (active). For the same molecule, the molecule was called inactive in [2], in experiment [4], in [5], in experiment [7] and in experiment [9].
For the molecule `CC(C)(O)c1ccc(CNC(=O)c2cccnc2Oc2ccc3nonc3c2)cc1`, the molecule was called inactive in experiment [1], in experiment [2], in experiment [3], in experiment [4], in experiment [5] and in [6]. Moreover, the result in [7], in experiment [8] and in [9] was inactive.
Take `Cc1ncc(CO)c(CO)c1O`: the outcome in experiment [1], in [2], in experiment [3], in [4], in [5] and in experiment [6] was inactive. In addition, the molecule was called inactive in experiment [7], in experiment [10], in [8] and in experiment [9].
Turning to `Cc1c2ccccc2c(C)c2c1ccc1ccccc12`, the half-maximal activity concentration (AC50) in experiment [1] was 21.5 µM (active); in experiment [3], 35.8 µM (active); in [4], 74 µM (active); in [5], 19.8 µM (active); in experiment [6] it was 6.17 µM (active); in experiment [10], 0.355 µM (active). Moreover, the AC50 in [9] is 54.7 µM (active). Further, the molecule was called inactive in [2], in experiment [7] and in experiment [8].
As to `O=C(O)c1ccccc1-n1cc(C(=O)O)c(=O)c2cc(Nc3c(F)cc(F)cc3Cl)c(Cl)cc21`, the call in experiment [1], in [2], in experiment [3], in experiment [4], in experiment [5] and in [6] was inactive. In addition, the result in experiment [7], in [10], in experiment [8] and in [9] was inactive.
Take `CCCCOC(=O)CC(CC(=O)OCCCC)(OC(C)=O)C(=O)OCCCC`: the AC50 in [1] is 56.2 µM (active); in experiment [3], 42 µM (active); in experiment [4], 43.6 µM (active); in [6] it was 56.4 µM (active). The result in [2], in experiment [5], in [7], in experiment [8] and in experiment [9] was inactive.
For the molecule `Cc1cccc2ccccc12`, the molecule was classed as inactive in experiment [1], in [2], in experiment [3], in [4], in [5] and in experiment [6]. Moreover, the molecule was classed as inactive in [7], in experiment [8] and in experiment [9].
As to `OCCO`, the molecule was classed as inactive in [1], in experiment [2], in experiment [3], in experiment [4], in [5] and in experiment [6]. Further, the result in experiment [7], in experiment [8] and in experiment [9] was inactive.
As for `O=CCCCC=O`, the outcome in experiment [1], in experiment [2], in experiment [3], in [4], in experiment [5] and in [6] was inactive. Also, the molecule was classed as inactive in experiment [7], in experiment [10], in [8] and in experiment [9].
